# Hits are enriched below; roughly 2.3% of the tested compounds scored in any of these assays.
# BCLXL inh: inhibitors of human Bcl-xL, primary screen, biochemical, fluorescence polarization, HTS | Bcl-2-like protein 1 (Homo sapiens), Q07817 | GST-Bcl-xL / FITC-Bim BH3 peptide fluorescence polarization | inhibition, % at 10.9 µM | 320,000 compounds, 0.7% hits | AID 2129, 2009;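 active means inhibition above the mean of all tested compounds plus 3 SD, cutoff set per campaign, cut at about 30% in these data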;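 further: inhibitors lower millipolarization by displacing the labeled peptide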
# Mcl1 Noxa PPI: Mcl-1/Noxa binding inhibitors, primary screen, biochemical, TR-FRET, 1536-well. TR-FRET Mcl-1/Noxa peptide binding, 2 h. 220,000 compounds, 1.5% hits. inhibition, % at 21.7 µM. AID 1022, 2008;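 active means compounds that cut the protein-peptide binding signal by more than 50% relative to plate controls in a single-dose test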;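 further: His-tagged Mcl-1 with rhodamine Noxa BH3 peptide and terbium anti-His antibody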
# Mcl1-Bid inh: Mcl-1/Bid binding inhibitors, primary screen, biochemical, TR-FRET, 1536-well | Induced myeloid leukemia cell differentiation protein Mcl-1 (Homo sapiens), Q07820 | TR-FRET Mcl-1/Bid-Dy647 peptide binding | inhibition, % at 21.7 µM | 220,000 compounds, 0.97% hits | AID 1021, 2008;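 active means compounds that cut the binding signal by more than half at the single screening dose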;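 further: His-tagged Mcl-1 with europium anti-His antibody binding Bid BH3 peptide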
# Bim-Mcl-1: inhibitors of Bim peptide binding to Mcl-1, primary screen, biochemical, bead-based flow cytometry, multiplex; Induced myeloid leukemia cell differentiation protein Mcl-1 (Homo sapiens), Q07820; Bim peptide-Mcl-1 binding; inhibition, % at 10 µM; 190,000 compounds, 0.1% hits; in the data active means inhibition above about 40%
# GLD-1 RNA inh: GLD-1/TGE RNA complex disruptors, primary screen, biochemical, fluorescence polarization | Female germline-specific tumor suppressor gld-1 (Caenorhabditis elegans), Q17339 | purified GLD-1 + fluorescein TGE RNA | inhibition, % at 5.96 µM | 320,000 compounds, 0.44% hits | AID 2280, 2010;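 active means percent inhibition above a per-plate cutoff, the plate mean of test compounds plus 3 SD, cut at about 30% in these data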
# Target sequence (Q17339 whole entry, looked up): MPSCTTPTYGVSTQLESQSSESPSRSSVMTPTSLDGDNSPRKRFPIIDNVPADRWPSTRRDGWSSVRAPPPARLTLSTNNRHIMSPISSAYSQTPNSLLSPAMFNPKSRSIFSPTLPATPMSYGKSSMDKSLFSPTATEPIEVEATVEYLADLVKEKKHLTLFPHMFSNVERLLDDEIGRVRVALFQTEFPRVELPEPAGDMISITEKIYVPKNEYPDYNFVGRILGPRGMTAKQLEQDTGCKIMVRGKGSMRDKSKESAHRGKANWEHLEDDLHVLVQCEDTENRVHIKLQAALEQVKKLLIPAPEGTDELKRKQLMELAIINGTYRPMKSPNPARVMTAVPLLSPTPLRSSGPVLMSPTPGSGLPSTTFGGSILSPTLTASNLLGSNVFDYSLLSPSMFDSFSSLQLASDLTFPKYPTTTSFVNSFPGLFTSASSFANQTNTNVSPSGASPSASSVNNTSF
# MCL1 BIM primary: inhibitors of MCL1 binding to BIM-BH3, primary screen, biochemical, fluorescence polarization; Induced myeloid leukemia cell differentiation protein Mcl-1 (Homo sapiens), Q07820; GST-MCL1 / FITC-Bim-BH3 fluorescence polarization; inhibition, % at 10.9 µM; 320,000 compounds, 0.68% hits; AID 2057, 2009;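 active means inhibition above the mean inhibition of all tested compounds plus 3 SD, set per campaign, cut at about 40% in these data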;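 further: higher means more loss of mP so more displacement of Bim peptide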
# Hits are given with their value; n = inactive; x = no result given.
SMILES,BCLXL inh,Mcl1 Noxa PPI,Mcl1-Bid inh,Bim-Mcl-1,GLD-1 RNA inh,MCL1 BIM primary
Cc1c(Cl)cnc(NC(=O)COC(=O)c2ccc3ncsc3c2)c1Cl,n,58,66,n,n,n
CCOc1c(O)ccc(/C=C2\SC(=S)NC2=O)c1[N+](=O)[O-],n,71.7,n,n,n,n
Cn1c2ccccc2c(=O)c2ccc(NCCc3cccs3)cc21,x,x,x,x,79,x
CCN1CCc2nc3sc(C(=O)N4CCc5ccccc5C4)c(N)c3cc2C1,n,x,x,x,n,n
O=C1NCCCC2c3c(cc(Br)c(O)c3Br)OC12N1CCOCC1 (stereo unspecified),n,62,n,n,n,n
O=c1oc2ccccc2cc1-c1nc(-c2cccs2)cs1,n,n,n,n,139.0,n
Cc1cc(C(=O)O)c(C)n1-c1ccccc1,n,n,n,n,n,n
CCOC(=O)c1sc2nc3c(SCCC(=O)O)cc(C(=O)c4cc(OC)ccc4O)cn3c(=O)c2c1C,x,87.5,85.0,n,x,x
Cc1cccc(NC(=O)CCS(=O)(=O)c2ccc3c(c2)NC(=O)CS3)n1,31,x,x,x,n,n
CC1CCc2nc3sc4c(c3c(N)c2C1)CCCC4 (stereo unspecified),n,n,n,n,n,n
Cc1ccc(OCC(=O)NCc2ccco2)c([N+](=O)[O-])n1,n,n,80,n,n,n
Cc1cccc(-c2n[nH]c(=S)n2/N=C/c2ccc(C)s2)c1,n,69,n,n,n,n
Cc1nn(-c2ccccc2)c(C)c1/C=N/NC(=O)CSc1nc2ccccc2c(=O)n1-c1ccc(Br)cc1,n,n,n,n,n,n
COc1cc2cc3c(N)c(C(=O)NCc4ccco4)sc3nc2cc1OC,n,57,n,n,n,n
Cc1nc(SCc2nc3ccc([N+](=O)[O-])cc3[nH]2)c2oc3ccccc3c2n1,x,x,x,x,n,x
CCOc1ccc2[nH]c(SCC(=O)OC)c([N+](=O)[O-])c2c1,39,n,n,n,n,n
O=C1CNC(=O)/C(=C\c2ccccc2)N1,n,x,x,x,n,n
CCN(CC)C1CCN(C(=O)c2ccc(OC3CCN(Cc4ccccn4)CC3)cc2)C1 (stereo unspecified),n,x,x,x,n,n
NC(=O)C1CCN(C(=O)C2CCC(=O)N(C3CCCCCC3)C2)CC1 (stereo unspecified),n,x,x,x,n,n
COCC(=O)Nc1ccc(N(C)C)cc1,n,n,n,n,n,n
COCCCNC1=C(Cl)C(=O)c2ccccc2C1=O,n,n,n,x,n,n
COc1ccccc1NC(=O)CSc1nc2ccccc2cc1Cc1ccccc1,n,n,73,n,n,n
O=C(NCC(=O)N1CCN(c2ccccc2)CC1)c1ccc(Br)o1,n,x,x,x,n,n
O=C(COc1ccc(-c2nnco2)cc1)NC1CCCc2ccccc21 (stereo unspecified),n,n,60,n,n,n
O=c1[nH][nH]c2c(N=Cc3ccccc3O)ccc(F)c12,x,95,n,x,x,x
SMILES,BCLXL inh,Mcl1 Noxa PPI,Mcl1-Bid inh,Bim-Mcl-1,GLD-1 RNA inh,MCL1 BIM primary
COC(=O)C1=C(O)/C(=C\c2ccc(CNS(=O)(=O)c3ccc(Cl)cc3)o2)N=C1C,n,n,n,n,n,n
COc1cc(/C=C(\NC(=O)c2cc(OC)c(OC)c(OC)c2)C(=O)NC(C(=O)O)c2ccccc2)cc(OC)c1OC (stereo unspecified),n,x,x,x,n,n
O=C1c2cccnc2C(Nc2ccc(F)c(Cl)c2)N1Cc1cccs1 (stereo unspecified),n,n,51.6,n,n,n
COc1ccc(C2=NC(=O)/C(=C\c3cc(OC)c(OC)c(OC)c3)O2)cc1,n,n,54,n,n,n
O=C1c2cccnc2C(Nc2ccc(Br)cc2)N1Cc1cccs1 (stereo unspecified),n,n,62.4,n,n,n
CCOC(=O)N1CCN(C(=O)C(=O)Nc2sc3c(c2C(=O)O)CC(C)(C)OC3)CC1,n,x,x,x,n,n
COc1ccc(N2CCN(C(=O)c3ccc(CSc4ccccc4)cc3)CC2)cc1,n,95.7,n,n,n,n
CC(C)c1ccccc1NC(=O)COC(=O)c1cccnc1,n,x,x,x,n,n
N=c1oc2cc(O)ccc2cc1C(=O)Nc1ccccn1,n,n,n,n,n,n
C=C(C)C(=O)Nc1cccc(C2=NOC3(C2)C[C@@H](C(N)=O)N(C(=O)C2(C)CC2)C3)c1 (stereo partly specified),n,61,n,x,n,n
COc1cc(C2Nc3cccc4cccc(c34)N2)ccc1O,n,x,x,x,n,n
O=C(CSc1ccc(S(=O)(=O)N2CCOCC2)cn1)Nc1ccc(F)c(F)c1,n,x,x,x,n,n
CCc1nc2ccc(C(=O)NCCc3ccco3)cc2nc1CC,n,x,x,x,n,n
Cc1cc(C(N)=O)c2ccccc2n1,n,n,n,n,n,n
Cc1ccc(C(=O)N/C(=C\c2ccc(-c3ccccc3[N+](=O)[O-])o2)C(=O)NCCCN2CCOCC2)cc1,31.7,x,x,x,n,n
OC(c1ccc(Cl)cc1)c1nccc2ccccc12 (stereo unspecified),n,x,x,x,n,n
COC(=O)c1sc(-c2ccc(Cl)cc2)cc1NC(=O)c1ccccc1C(=O)O,n,n,n,x,n,n
O=[N+]([O-])c1ccc(O)c(N=Cc2sc3ccccc3c2O)c1,n,53.1,n,n,n,n
COc1ccc(C(=O)C(C)Sc2nnc(C3CC3)n2C2CC2)cc1 (stereo unspecified),n,x,x,x,n,n
Cc1nnc(-c2cccc(Br)c2)c2cn(-c3ccc(Br)cc3)nc12,n,n,56.1,n,n,n
O=C(NCCO)Nc1ccc2nc(-c3ccco3)c(-c3ccco3)nc2c1,135.7,105.8,n,n,77.9,144.6
COc1ccc(N(CC(=O)Nc2ccc(Cc3ccncc3)cc2)S(=O)(=O)c2ccccc2)cc1,n,x,x,x,n,n
COc1ccc(NC(=O)CN(C)C(=O)CCCNC(=O)c2ccc(Cl)cc2)cc1,n,x,x,x,n,n
Cc1c(NCc2cc(Cl)cc(Cl)c2O)c(=O)n(-c2ccccc2)n1C,n,n,n,n,n,n
C/C=C\C=C/C(=O)Nc1cccc(C2=NOC3(C2)C[C@@H](C(N)=O)N(C(=O)/C=C/C=C\C)C3)c1 (stereo partly specified),n,54,n,x,n,n
CCOC(=O)C(=CNNc1cccc(Cl)c1)C(=O)OCC,n,52.2,n,x,n,n
Cc1c(CN2CCCCC2)c(O)n(CCCO)c(=O)c1C#N,35,n,n,n,n,n

# Source: PubChem BioAssay (several laboratories)
